Source: PubChem BioAssay
Shown are actives, neighbours in structure and some others; about 7.4% of the full set was active somewhere.
p53 reactivator: re-activators of mutant p53; H1299 p53-A138V BP100-luciferase reporter, luminescence, 24 h; Potency, µM (titrated, usually from 92.2 µM), for the others: top-dose activity change, positive = activation, actives largely listed as activators; hit rate 0.063% among 320,000; AID 504706; further: % of control where 0% means no effect; nearly all actives have a fitted effect of over 45% in size
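H1299 (p53-null), stable ts p53-A138V + BP100-Luc; 1000 cells/well, Opti-MEM/10% FBS; cpd 4 pt, 1:5; 24 h, 37 deg C, 5% CO2; detection reagent 10 min RT; luminescence.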
SMN2 splice enh: SMN2 splice variant enhancement | HEK293 SMN2-luciferase splicing reporter, luminescence, 30-36 h | AID 1458 | Potency, µM (titrated, usually from 46.1 µM), inactives show at the top dose activity change, positive = activation, hits mostly activators | hit rate 2.8% among 210,000; further: % of control where 0% means no effect; nearly all actives have a fitted effect of over 55% in size
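HEK293 cells carry an SMN2 minigene-luciferase reporter in which exon 7 inclusion puts luciferase in frame. Cells were seeded at 2000 cells/well, attached for 10-12 hours, then exposed to compounds for 30-36 hours at 37C before ONE-Glo luminescence.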
ELG1 genotoxic: genotoxicity induction in ELG1-luciferase HEK293T cells | HEK293T ELG1-luciferase reporter, luminescence, 16 h | AID 504466 | Potency, µM (top dose mostly 46 µM), inactives show at the highest dose activity change, positive = activation, usual class: activators | hit rate 1.3% among 330,000; further: % of control where 0% means no effect; nearly all actives have a fitted effect of over 60% in size
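Genotoxic stress is detected as increased luminescence from luciferase-tagged ELG1 in HEK293T cells, measured with ONE-Glo after a 16 hr treatment at 37 °C.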
NPC1 promoter act: NPC1 promoter activation. Huh7 NPC1 promoter luciferase reporter, 24 h. Potency, µM (top dose mostly 9.22 µM), for inactives: at the top dose activation, usual class: activators. AID 485313. hit rate 2.4% among 320,000; further: % of control where 0% means no effect; nearly all actives have a fitted effect of over 60% in size
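Readout is luciferase luminescence, reflecting NPC1 promoter activation in stably transfected Huh7 cells after 24 h compound exposure at 37 °C in reduced-serum medium with 10% FBS.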
Rab9 promoter act: activates the Rab9 promoter; Huh7 Rab9 promoter-luciferase reporter, luminescence, 24 h; Potency, µM (top dose mostly 9.22 µM), for inactives: at the top dose activation, negative = inhibition, usual class: activators; hit rate 2.8% among 320,000; further: % of control where 0% means no effect; nearly all actives have a fitted effect of over 60% in size
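Using Huh7 cells stably transfected with Rab9 promoter–luciferase, compounds were incubated 24 h at 37 °C, 5% CO2; luciferase luminescence was read 10 min after reagent addition.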
FLuc modulator: inhibits or activates purified firefly luciferase, miR-21 counter-screen; P08659; purified FLuc, Km substrates, luminescence inhibition; Potency, µM (doses to about 57.5 µM), inactives show at the top dose activity change, negative = inhibition, hits mostly inhibitors; hit rate 6.9% among 360,000; AID 588342;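 further: plate controls were vehicle for no effect and reference inhibitor for full effect; nearly all actives have a fitted effect of over 55% in size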
Target sequence (P08659 whole entry, looked up): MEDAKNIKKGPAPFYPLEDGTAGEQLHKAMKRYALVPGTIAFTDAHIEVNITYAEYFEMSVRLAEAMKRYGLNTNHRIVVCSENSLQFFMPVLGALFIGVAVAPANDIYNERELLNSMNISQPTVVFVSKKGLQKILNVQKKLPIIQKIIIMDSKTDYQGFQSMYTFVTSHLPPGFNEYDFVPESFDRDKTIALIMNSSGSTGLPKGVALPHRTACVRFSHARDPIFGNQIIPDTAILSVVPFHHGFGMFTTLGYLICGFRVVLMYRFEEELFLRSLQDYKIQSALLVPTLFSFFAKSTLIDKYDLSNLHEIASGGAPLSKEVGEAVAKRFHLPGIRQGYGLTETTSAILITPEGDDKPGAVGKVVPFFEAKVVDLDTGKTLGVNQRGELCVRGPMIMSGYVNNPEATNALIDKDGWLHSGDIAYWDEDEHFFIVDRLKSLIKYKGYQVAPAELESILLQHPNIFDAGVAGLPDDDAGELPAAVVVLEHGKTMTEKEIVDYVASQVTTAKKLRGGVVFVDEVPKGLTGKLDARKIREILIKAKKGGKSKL
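Biochemical qHTS of compounds, final roughly 60 µM downward over six points, against 10 nM purified firefly luciferase using Km concentrations of substrates (10 uM D-luciferin, 10 uM ATP) in Tris acetate pH 7.5 buffer; luminescence output.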
Numbers without * were called inactive; [ ] = another dose, or the depositor's remark. The call rests on the fitted dose curve; in most records, active means well fitted curve in the direction sought with a large enough effect; inconclusive means small, poorly fitted or top-dose-only effect, or another doubt; inactive means no such curve, though single readings can be large; an effect the other way counts as inactive or inconclusive. Potency means the concentration at half of the fitted maximal effect.

c1ccc(-c2n[nH]c(-c3ccccn3)n2)nc1 was read as p53 reactivator inconclusive, SMN2 splice enh 11.2µM*, ELG1 genotoxic 6.51µM*, NPC1 promoter act 3.55µM*, Rab9 promoter act 2.82µM* and FLuc modulator 15.1µM*.
c1ccc(-c2nc(SCc3nc4ccccc4[nH]3)c3oc4ccccc4c3n2)cc1 was read as p53 reactivator -0.5% and ELG1 genotoxic -3.5%.
For CCOC(=O)N1CCC(Nc2ncnc3c2cnn3-c2ccccc2)CC1 the results were p53 reactivator 1.8%, SMN2 splice enh -35.8%, ELG1 genotoxic -4.3%, NPC1 promoter act -2.4%, Rab9 promoter act 20.3% and FLuc modulator -16.9%.
O=C(COC(=O)c1cncc(Br)c1)Nc1ccc2c(c1)OCO2 was read as p53 reactivator -3.4%, SMN2 splice enh 15.5%, ELG1 genotoxic -3.3%, NPC1 promoter act -14.8%, Rab9 promoter act 9.5% and FLuc modulator 1.1%.
Screening CN(C(Cc1ccc(OS(=O)(=O)c2cccc3cnccc23)cc1)C(=O)N1CCN(c2ccccc2)CC1)S(=O)(=O)c1cccc2cnccc12 (stereo not given) returned SMN2 splice enh -18.5%.
`CC1CN(C(=O)c2cccc(COc3ccc(Br)cc3)c2)CC(C)O1` (stereo not given) gave p53 reactivator inconclusive, SMN2 splice enh 3.98µM*, ELG1 genotoxic inconclusive, NPC1 promoter act 1.58µM*, Rab9 promoter act 3.55µM* and FLuc modulator 4.78µM*.
`COc1cc(C)ccc1OCc1cc(C(=O)N(Cc2nccn2C)C(C)C)no1` gave p53 reactivator 18.8%, ELG1 genotoxic inconclusive, NPC1 promoter act 2.51µM*, Rab9 promoter act 2.24µM* and FLuc modulator 10.7µM*.
For c1ccc(-c2nc(-c3ccco3)cs2)nc1 the results were p53 reactivator 20.5%, SMN2 splice enh 0.5%, ELG1 genotoxic inconclusive, NPC1 promoter act 25.9%, Rab9 promoter act 3.55µM* and FLuc modulator 15.1µM*.
`O=C(Nc1ccc(OCC(F)(F)C(F)F)cc1)c1ccncc1` gave p53 reactivator 1.5%, SMN2 splice enh -66.4%, ELG1 genotoxic -9.2%, NPC1 promoter act -4.5%, Rab9 promoter act -9.8% and FLuc modulator -2.8%.
Cc1cc(C)cc(Oc2c(C(F)(F)F)oc3c(CN4CCCC(C)C4)c(O)ccc3c2=O)c1 (stereo not given) was read as SMN2 splice enh 3.3% and FLuc modulator 1.1%.
For O=C(Nc1ccccc1)c1ccncc1 the results were SMN2 splice enh 21.7% and FLuc modulator 1.4%.
For Cc1csc2c(N3CCN(C(=O)NC(C)(C)C)CC3)ncnc12 the results were p53 reactivator -4.6%, ELG1 genotoxic -8.8%, NPC1 promoter act -4.0%, Rab9 promoter act -8.4% and FLuc modulator -1.5%.
For COc1cccc(/C=C/C(=O)c2ccc(NC3=NCCCS3)cc2)c1 the results were p53 reactivator -8.3%, SMN2 splice enh -26.3%, ELG1 genotoxic inconclusive, NPC1 promoter act -3.1%, Rab9 promoter act 1.3% and FLuc modulator 10.7µM*.
O=C(N[C@H]1CC1c1ccccc1)c1ccc([N+](=O)[O-])cc1 (stereo not given in full) was read as p53 reactivator inconclusive, ELG1 genotoxic inconclusive, NPC1 promoter act 1.12µM*, Rab9 promoter act 0.708µM* and FLuc modulator 5.36µM*.
COc1cccc(CNc2nc3ccccc3n2C)c1O was read as ELG1 genotoxic 9.2µM*, NPC1 promoter act 1µM*, Rab9 promoter act 1.78µM* and FLuc modulator 9.53µM*.
For Cc1nn(S(=O)(=O)c2ccc(Br)cc2)c(C)c1S(=O)(=O)N1CCCCCC1 the results were FLuc modulator -1.4%.
O=C(/C=C/c1ccco1)Oc1ccc(C(=S)N2CCOCC2)cc1 was read as p53 reactivator 10.3%, SMN2 splice enh -55.2%, ELG1 genotoxic 16.7%, NPC1 promoter act -0.3%, Rab9 promoter act -1.8% and FLuc modulator inconclusive.
Screening O=C(N/N=C/C=C/c1ccccc1)c1n[nH]c2c1CCC2 returned p53 reactivator 27.2%, SMN2 splice enh -4.8%, ELG1 genotoxic inconclusive, NPC1 promoter act 2.0%, Rab9 promoter act -1.6% and FLuc modulator -5.0%.
O=C(OCC1CCCO1)c1ccc2c(c1)N(Cc1cccc(Cl)c1)C(=O)c1ccccc1S2(=O)=O (stereo not given) was read as FLuc modulator -2.4%.
O=C(Cn1c(=O)ccc2cc(S(=O)(=O)N3CCCC3)ccc21)Nc1ccccc1 was read as FLuc modulator 0.6%.
For C=CCOc1ccc(/C=C/C(=O)OCC(=O)NCC(=O)Nc2c(C)cc(C)cc2C)cc1 the results were p53 reactivator 13.0%, ELG1 genotoxic -3.6%, NPC1 promoter act -4.4%, Rab9 promoter act 20.2% and FLuc modulator -4.3%.
O=C(Nc1ccc(F)cc1F)c1ccc(-n2cnnc2)cc1 was read as FLuc modulator -2.2%.
For O=C(Nc1ccccn1)c1csc2c1CCCC2 the results were p53 reactivator 1.0%, SMN2 splice enh 12.6µM*, ELG1 genotoxic 7.3µM*, NPC1 promoter act inconclusive, Rab9 promoter act 1.78µM* and FLuc modulator 6.75µM*.
Screening CC(=O)c1ccc(NC(=S)N2CCCC(CO)C2)cc1 (stereo not given) returned p53 reactivator inconclusive, SMN2 splice enh 15.8µM*, ELG1 genotoxic inconclusive, NPC1 promoter act inconclusive, Rab9 promoter act inconclusive and FLuc modulator 8.49µM*.
`C/C(=C1/C(=O)N(c2ccc([N+](=O)[O-])cc2)N=C1c1ccccc1)N(C)C` gave p53 reactivator inconclusive, SMN2 splice enh -32.0%, ELG1 genotoxic -4.2%, NPC1 promoter act inconclusive, Rab9 promoter act 20.8% and FLuc modulator 2.8%.
Screening Cc1nnc2n(-c3ccccc3)c(=O)c3c4c(sc3n12)CC(C)CC4 (stereo not given) returned p53 reactivator 0.4%, SMN2 splice enh 22.4µM*, ELG1 genotoxic -2.1%, NPC1 promoter act -5.8%, Rab9 promoter act -6.9% and FLuc modulator 2.0%.
Screening CCC(=O)n1nc(-c2ccco2)nc1SCc1ccccc1 returned p53 reactivator inconclusive, SMN2 splice enh inconclusive, ELG1 genotoxic inconclusive, NPC1 promoter act 15.2%, Rab9 promoter act 9.1% and FLuc modulator 15.1µM*.
For COc1cccc(N2CCN(C(=O)c3cc4c(s3)-c3c(C)cccc3OC4)CC2)c1 the results were SMN2 splice enh -2.5% and FLuc modulator -1.2%.
`CCOC(=O)c1sc(Nc2ccc(F)cc2)nc1C` gave p53 reactivator 5.8%, SMN2 splice enh 4.5%, ELG1 genotoxic 8.5%, NPC1 promoter act 1.8%, Rab9 promoter act 14.0% and FLuc modulator -1.1%.
